The source of these data is PubChem BioAssay (Tox21).

The structures appear in SMILES notation. A number with no mark means an inactive call. Records with an inconclusive call do not appear. Activity calls are given as the source filed them. Unless noted, calls follow the shape of the full dose curve.

The nature of test [1]: qHTS assay to identify small molecule agonists of the sonic hedgehog signaling (Shh) pathway (AID 1259368).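 Also: NIH/3T3-derived 3T3Gli1-Luc cells carrying a stable Gli1-driven firefly luciferase reporter; series mostly up to about 92 µM; nearly all actives have a fitted effect of over 15% in size.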 The method, boiled down: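 Luminescence was read after 30 min at room temperature with luciferase reagent. Before that, 3T3Gli1-Luc cells (NIH/3T3 clone, stable Gli1-Luc reporter; 2,000/well) were exposed to compounds for 24 hr at 37C, 5% CO2, compounds being added 4 hr post-plating.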

The nature of test [2]: qHTS assay to identify small molecule agonists of the androgen receptor (AR) signaling pathway in the presence of an antagonist - cell viability counter screen (AID 1259379; active = well fitted curve in the direction sought with a large enough effect in the repeat runs; an effect the other way counts as inactive or inconclusive;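 also: MDA-kb2 human breast cancer cells carrying an MMTV luciferase reporter; series mostly up to about 92 µM; nearly all actives have a fitted effect of over 25% in size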). The method, boiled down: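 Cytotoxicity counter-screen run in the same wells as the nilutamide-challenged (3.0 µM final) AR agonist assay in MDA-kb2 cells. Compounds tested at 15 concentrations for 16 h, 37 °C without CO2; CellTiter-Fluor fluorescence read.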
A general note: Quantitative high-throughput screening tests each substance at several concentrations.

A short description of test [3]: qHTS assay to identify small molecule agonists of the estrogen receptor beta (ER-beta) signaling pathway - cell viability counter screen (AID 1259380; active = well fitted curve in the direction sought with a large enough effect in the repeat runs; an effect the other way counts as inactive or inconclusive; also: nearly all actives have a fitted effect of over 30% in size; also: potency is read from the fitted curve at half-maximal effect). The method, boiled down: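 Cell viability counter screen: CellTiter-Glo luminescence (30 min, room temperature) measured in the same wells as the beta-lactamase readout, after 16 hr compound exposure at 37C of ER-beta-bla HEK293T cells in 2% charcoal-stripped FBS medium.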

Test [4] addresses Androgen receptor (Homo sapiens) (UniProt P10275). Description: qHTS assay to identify small molecule agonists of the androgen receptor (AR) signaling pathway in the presence of an antagonist (AID 1259381). Also: nearly all actives have a fitted effect of over 15% in size. In short, it runs like this:
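Agonist-mode confirmation run against 3.0 uM final nilutamide: compounds titrated at 15 concentrations onto MDA-kb2 MMTV-luciferase reporter cells. Luminescence measured with ONE-Glo following 16 hr incubation, 37C, 0% CO2.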

The nature of test [5]: qHTS assay to identify small molecule agonists or antagonists of the thyroid stimulating hormone receptor (TSHR) signaling pathway - wild type cell line counter screen (AID 1259384). The method, boiled down: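 Wild-type Hek293 cells, 800/well, 18 h at 37C, then compound with Ro20-1724 for 30 min RT. cAMP by HTRF (cAMP-d2/anti-cAMP cryptate), 1 h RT, fluorescence read. 15 concentrations, triplicates.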

Test [6] concerns the target Thyrotropin receptor (Homo sapiens) (UniProt P16473). Description: qHTS assay to identify small molecule antagonists of the thyroid stimulating hormone receptor (TSHR) signaling pathway (AID 1259385). Also: nearly all actives have a fitted effect of over 20% in size. The method, boiled down:
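TSHR-HEK293 cells (800/well) plated 18 h, then compounds with Ro20-1724 and TSH at 1.5 ng/mL final, 30 min at room temperature. cAMP quantified by HTRF (cAMP-d2/anti-cAMP-cryptate, 1 h); 15 concentrations in triplicate.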

Test [7] in a line: qHTS assay to identify small molecule agonists of the estrogen receptor alpha (ER-alpha) signaling pathway in the presence of an antagonist - cell viability counter screen (AID 1259386; active = well fitted curve in the direction sought with a large enough effect in the repeat runs; an effect the other way counts as inactive or inconclusive; also: series mostly up to about 92 µM; nearly all actives have a fitted effect of over 30% in size). The method, boiled down:
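Compounds tested at 15 concentrations for 22 h at 37C alongside 10.0nM (final) ICI-182,780 antagonist, in VM7Luc4E2 cells grown in phenol red-free, charcoal-stripped medium. Viability read by CellTiter-Fluor fluorescence after 1 h reagent incubation.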

In test [8] the target is Progesterone receptor (Homo sapiens) (UniProt P06401). The experiment in a line: qHTS assay to identify small molecule agonists of the progesterone receptor (PR) signaling pathway (AID 1346784). Also: nearly all actives have a fitted effect of over 30% in size. The method, boiled down: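 Agonist mode, quantitative HTS format in a HEK 293T line expressing a UAS-controlled beta-lactamase reporter; 16 hr compound exposure at 37C in 2% charcoal-stripped FBS, then LiveBLAzer B/G FRET fluorescence.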
Chain of Progesterone receptor (Homo sapiens) (P06401 whole entry, looked up): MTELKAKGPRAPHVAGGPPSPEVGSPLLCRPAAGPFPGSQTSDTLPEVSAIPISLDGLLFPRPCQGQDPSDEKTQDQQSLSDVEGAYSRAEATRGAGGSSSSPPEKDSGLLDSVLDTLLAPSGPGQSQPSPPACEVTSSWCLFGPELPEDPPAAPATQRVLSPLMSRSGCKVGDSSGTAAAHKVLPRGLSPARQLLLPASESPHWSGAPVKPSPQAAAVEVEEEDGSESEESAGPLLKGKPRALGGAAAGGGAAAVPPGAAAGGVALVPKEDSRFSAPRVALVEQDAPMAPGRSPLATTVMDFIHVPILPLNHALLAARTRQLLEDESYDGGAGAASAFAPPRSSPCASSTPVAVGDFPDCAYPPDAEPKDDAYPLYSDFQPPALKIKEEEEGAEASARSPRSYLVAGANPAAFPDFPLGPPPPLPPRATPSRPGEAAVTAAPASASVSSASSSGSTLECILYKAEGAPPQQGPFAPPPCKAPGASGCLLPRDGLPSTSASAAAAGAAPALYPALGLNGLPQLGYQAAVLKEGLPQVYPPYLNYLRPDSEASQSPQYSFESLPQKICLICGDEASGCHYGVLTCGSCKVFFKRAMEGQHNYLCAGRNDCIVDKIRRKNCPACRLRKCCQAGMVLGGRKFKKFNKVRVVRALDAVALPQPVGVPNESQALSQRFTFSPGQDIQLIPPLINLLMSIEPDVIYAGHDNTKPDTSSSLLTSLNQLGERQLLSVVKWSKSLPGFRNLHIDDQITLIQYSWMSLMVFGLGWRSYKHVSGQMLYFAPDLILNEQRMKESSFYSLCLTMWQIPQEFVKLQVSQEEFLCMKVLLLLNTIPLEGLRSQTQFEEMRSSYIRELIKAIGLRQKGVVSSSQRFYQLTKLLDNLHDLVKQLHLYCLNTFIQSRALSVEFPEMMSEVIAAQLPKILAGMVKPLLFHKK

The target is the same in test [9]. The experiment in a line: qHTS assay to identify small molecule antagonists of the progesterone receptor (PR) signaling pathway (AID 1346795; active = well fitted inhibition curve with a large enough effect in the signal ratio in the repeat runs, not every such curve was filed as active; the % refers to the signal ratio). In short, it runs like this: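 HEK293T PR-UAS-bla reporter cells in charcoal-stripped serum (2%) received compound after a 6 hr settling period, followed by R5020 agonist at 1 nM final; 16 hr incubation preceded the FRET substrate step and fluorescence measurement.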

A short description of test [10]: qHTS assay to identify small molecule agonists of the TGF-beta/Smad signaling pathway (AID 1346859; active = well fitted activation curve with a large enough effect in the signal ratio in the repeat runs, not every such curve was filed as active; the % refers to the signal ratio; also: series mostly up to about 77 µM). In short, it runs like this:
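Smad-responsive beta-lactamase reporter cells (HEK 293T) received compounds from DMSO stocks after overnight attachment, were incubated 5 hr, then treated 2 hr with FRET substrate before dual-emission fluorescence measurement (405 nm excitation).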

A short description of test [11]: qHTS assay to identify small molecule antagonists of the estrogen receptor beta (ER-beta) signaling pathway - cell viability counter screen (AID 1259382; active = well fitted curve in the direction sought with a large enough effect in the repeat runs; an effect the other way counts as inactive or inconclusive;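 also: HEK293T cells carrying ER-beta-UAS-bla reporter stimulated with estradiol; series mostly up to about 92 µM; nearly all actives have a fitted effect of over 55% in size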). The method, boiled down:
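Cytotoxicity was measured in the same wells by CellTiter-Glo luminescence after 30 min at room temperature. Cells were ER-beta-bla HEK293T in charcoal-stripped serum, given compound together with 1 nM E2 and incubated 16 h at 37C.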

Test [12] has as its target Estrogen receptor (Homo sapiens) (UniProt P03372). The experiment in a line: qHTS assay to identify small molecule agonists of the estrogen receptor alpha (ER-alpha) signaling pathway in the presence of an antagonist (AID 1259383). Also: nearly all actives have a fitted effect of over 15% in size. Also: potency is read from the fitted curve at half-maximal effect. As to activation: top concentration of the series differs between compounds. The method, boiled down: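 Agonist-mode confirmation run in the presence of 10.0nM (final) ICI-182,780 antagonist. The reporter was ERE-driven luciferase in VM7Luc4E2 cells, grown in charcoal-stripped serum. Cells were exposed to 15-concentration compound series for 22hr, then ONE-Glo luminescence was read.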

Test [13] is described as follows: qHTS assay to identify small molecule antagonists of the progesterone receptor (PR) signaling pathway - cell viability counter screen (AID 1346798; active = well fitted curve in the direction sought with a large enough effect in the repeat runs; an effect the other way counts as inactive or inconclusive; also: series mostly up to about 92 µM; nearly all actives have a fitted effect of over 50% in size). The method, boiled down: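 Same-well multiplex: after 16 hr at 37C with compound and R5020 stimulation, HEK293T cells carrying a UAS-bla reporter received LiveBLAzer substrate (2 hr RT), then CellTiter-Glo (30 min RT) for luminescent viability.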

A short description of test [14]: qHTS assay to identify small molecule agonists of the TGF-beta/Smad signaling pathway - cell viability counter screen (AID 1346829; active = well fitted curve in the direction sought with a large enough effect in the repeat runs; an effect the other way counts as inactive or inconclusive; also: top concentration of the series differs between compounds; nearly all actives have a fitted effect of over 45% in size). In short, it runs like this: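 CellTiter-Glo luminescence readout; SBE-bla HEK 293T cells, overnight plating, compound 5 hr at 37 C/5% CO2, then bla substrate 2 hr RT, then CellTiter-Glo 30 min RT.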
A short description of test [15]: qHTS assay to identify small molecule agonists of the progesterone receptor (PR) signaling pathway - cell viability counter screen (AID 1346799). Also: nearly all actives have a fitted effect of over 45% in size. The method, boiled down:
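Counter screen for cytotoxicity: compound-treated PR-UAS-bla HEK293T cells (16 hr, 37C, 5% CO2) were assayed with CellTiter-Glo, luminescence measured after 30 min at room temperature.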

In test [16] the target is Thyrotropin-releasing hormone receptor (Homo sapiens) (UniProt P34981). The experiment in a line: qHTS assay to identify small molecule antagonists of the thyrotropin-releasing hormone receptor (TRHR) signaling pathway (AID 1346877; active = well fitted inhibition curve with a large enough effect in the repeat runs, not every such curve was filed as active; also: series mostly up to about 51 µM). In short, it runs like this:
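Antagonist mode: after a 5 min room-temperature compound exposure, cells were stimulated with 1 nM (final) TRH. Dye-loaded TRHR-HEK293 cells were used, and calcium-dependent fluorescence was followed for 3 min, with 15-point titrations run in triplicate.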

The nature of test [17]: qHTS assay to identify small molecule antagonists of the sonic hedgehog signaling (Shh) pathway (AID 1259369). Also: nearly all actives have a fitted effect of over 45% in size. In short, it runs like this: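 Antagonist mode: compound added to 3T3 Gli1-Luc cells followed by conditioned-medium stimulation, 24 h at 37 C, 5% CO2. Inhibition taken as loss of Gli1-driven luciferase luminescence.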
Test [18] addresses Estrogen receptor beta (Homo sapiens) (UniProt Q92731). The experiment in a line: qHTS assay to identify small molecule agonists of the estrogen receptor beta (ER-beta) signaling pathway (AID 1259377; active = well fitted activation curve with a large enough effect in the signal ratio in the repeat runs, not every such curve was filed as active; the % refers to the signal ratio). The method, boiled down: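 A UAS-controlled beta-lactamase reporter in ER-beta-UAS-bla HEK293T cells reports receptor activation. Compounds act for 16 hr at 37C in 2% charcoal-stripped serum, and a FRET substrate is read by fluorescence after 2 hours.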

Test [19] is described as follows: qHTS assay to identify small molecule antagonists of the TGF-beta/Smad signaling pathway - cell viability counter screen (AID 1346824; active = well fitted curve in the direction sought with a large enough effect in the repeat runs; an effect the other way counts as inactive or inconclusive; also: nearly all actives have a fitted effect of over 50% in size). The method, boiled down: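 SBE-bla HEK 293T cells, incubated overnight, then compound plus 0.25 ng/mL TGF-beta1 (stock added) for 5 hr at 37 C. Viability was read in the same wells by CellTiter-Glo luminescence after 30 min at room temperature.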
% is scaled to controls: 0 for no effect and ±100 for the full control effect.

Chain of Thyrotropin receptor (Homo sapiens) (P16473 whole entry, looked up): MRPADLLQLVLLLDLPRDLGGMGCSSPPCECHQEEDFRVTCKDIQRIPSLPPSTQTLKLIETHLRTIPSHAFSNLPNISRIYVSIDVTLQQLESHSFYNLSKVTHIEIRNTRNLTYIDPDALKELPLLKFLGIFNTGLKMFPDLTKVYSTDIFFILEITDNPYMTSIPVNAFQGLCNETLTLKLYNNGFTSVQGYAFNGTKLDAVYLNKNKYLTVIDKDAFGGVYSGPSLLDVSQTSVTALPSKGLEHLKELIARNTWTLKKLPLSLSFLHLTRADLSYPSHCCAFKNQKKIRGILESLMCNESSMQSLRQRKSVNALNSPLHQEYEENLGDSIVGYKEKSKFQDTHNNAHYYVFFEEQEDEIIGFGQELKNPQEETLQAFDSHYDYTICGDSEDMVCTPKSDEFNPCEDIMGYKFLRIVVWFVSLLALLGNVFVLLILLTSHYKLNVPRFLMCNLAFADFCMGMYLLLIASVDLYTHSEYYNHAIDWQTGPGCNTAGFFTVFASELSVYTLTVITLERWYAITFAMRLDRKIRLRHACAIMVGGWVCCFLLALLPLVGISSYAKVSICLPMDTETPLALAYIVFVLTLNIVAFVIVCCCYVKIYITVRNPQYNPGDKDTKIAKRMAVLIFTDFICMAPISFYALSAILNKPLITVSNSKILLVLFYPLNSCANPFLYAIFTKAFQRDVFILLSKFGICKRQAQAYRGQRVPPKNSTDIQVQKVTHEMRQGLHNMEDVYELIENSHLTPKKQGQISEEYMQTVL
Chain of Estrogen receptor (Homo sapiens) (P03372 whole entry, looked up): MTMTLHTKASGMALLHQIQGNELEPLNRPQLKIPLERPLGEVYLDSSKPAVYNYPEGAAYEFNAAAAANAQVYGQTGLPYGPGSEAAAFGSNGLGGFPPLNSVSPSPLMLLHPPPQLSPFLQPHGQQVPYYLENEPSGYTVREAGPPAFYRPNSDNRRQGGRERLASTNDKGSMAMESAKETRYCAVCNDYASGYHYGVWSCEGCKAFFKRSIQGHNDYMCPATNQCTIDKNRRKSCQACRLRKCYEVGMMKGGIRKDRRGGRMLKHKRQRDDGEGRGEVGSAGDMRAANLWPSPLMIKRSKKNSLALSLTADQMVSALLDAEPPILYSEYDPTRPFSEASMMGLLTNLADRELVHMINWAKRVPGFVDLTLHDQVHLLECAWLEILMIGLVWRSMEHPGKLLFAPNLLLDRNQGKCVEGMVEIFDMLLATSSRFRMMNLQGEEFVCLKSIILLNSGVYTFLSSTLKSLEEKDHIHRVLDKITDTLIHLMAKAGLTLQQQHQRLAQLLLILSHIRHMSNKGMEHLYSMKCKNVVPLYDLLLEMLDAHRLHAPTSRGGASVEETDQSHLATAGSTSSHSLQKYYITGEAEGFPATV
Chain of Thyrotropin-releasing hormone receptor (Homo sapiens) (P34981 whole entry, looked up): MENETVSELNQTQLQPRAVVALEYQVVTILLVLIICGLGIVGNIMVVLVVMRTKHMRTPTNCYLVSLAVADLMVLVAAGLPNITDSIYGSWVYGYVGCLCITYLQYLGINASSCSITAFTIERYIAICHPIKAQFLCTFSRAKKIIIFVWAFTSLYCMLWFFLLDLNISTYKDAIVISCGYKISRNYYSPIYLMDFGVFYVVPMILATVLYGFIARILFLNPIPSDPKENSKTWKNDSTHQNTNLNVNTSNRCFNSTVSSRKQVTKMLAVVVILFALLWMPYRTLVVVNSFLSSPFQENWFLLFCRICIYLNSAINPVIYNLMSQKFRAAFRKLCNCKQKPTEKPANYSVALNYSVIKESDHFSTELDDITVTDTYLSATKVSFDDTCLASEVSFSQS
Chain of Androgen receptor (Homo sapiens) (P10275 whole entry, looked up): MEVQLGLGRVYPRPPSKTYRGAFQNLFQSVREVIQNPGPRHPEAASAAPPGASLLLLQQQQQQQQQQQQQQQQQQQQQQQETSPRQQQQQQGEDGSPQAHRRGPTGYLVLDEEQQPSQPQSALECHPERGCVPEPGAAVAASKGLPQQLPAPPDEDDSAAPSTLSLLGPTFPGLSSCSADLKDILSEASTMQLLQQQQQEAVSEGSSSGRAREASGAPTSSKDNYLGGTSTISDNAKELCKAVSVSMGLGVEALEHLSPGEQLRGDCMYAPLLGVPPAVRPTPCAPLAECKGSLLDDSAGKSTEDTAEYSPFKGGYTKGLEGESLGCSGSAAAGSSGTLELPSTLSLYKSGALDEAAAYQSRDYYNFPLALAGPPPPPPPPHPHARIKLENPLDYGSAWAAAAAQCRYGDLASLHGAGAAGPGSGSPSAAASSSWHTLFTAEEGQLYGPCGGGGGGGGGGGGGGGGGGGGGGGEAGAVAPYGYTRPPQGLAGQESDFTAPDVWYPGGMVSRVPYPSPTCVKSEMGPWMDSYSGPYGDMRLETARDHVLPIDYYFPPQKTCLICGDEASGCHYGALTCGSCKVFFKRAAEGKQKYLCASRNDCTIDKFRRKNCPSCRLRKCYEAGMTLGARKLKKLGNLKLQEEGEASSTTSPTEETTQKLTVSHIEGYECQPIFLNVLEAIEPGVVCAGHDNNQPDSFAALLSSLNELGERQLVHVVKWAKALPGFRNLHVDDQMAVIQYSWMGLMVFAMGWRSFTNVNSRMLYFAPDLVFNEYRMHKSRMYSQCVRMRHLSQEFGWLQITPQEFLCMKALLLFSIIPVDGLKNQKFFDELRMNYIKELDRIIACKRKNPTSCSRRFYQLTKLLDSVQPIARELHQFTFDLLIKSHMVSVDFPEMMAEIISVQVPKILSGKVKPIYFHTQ
Chain of Estrogen receptor beta (Homo sapiens) (Q92731 whole entry, looked up): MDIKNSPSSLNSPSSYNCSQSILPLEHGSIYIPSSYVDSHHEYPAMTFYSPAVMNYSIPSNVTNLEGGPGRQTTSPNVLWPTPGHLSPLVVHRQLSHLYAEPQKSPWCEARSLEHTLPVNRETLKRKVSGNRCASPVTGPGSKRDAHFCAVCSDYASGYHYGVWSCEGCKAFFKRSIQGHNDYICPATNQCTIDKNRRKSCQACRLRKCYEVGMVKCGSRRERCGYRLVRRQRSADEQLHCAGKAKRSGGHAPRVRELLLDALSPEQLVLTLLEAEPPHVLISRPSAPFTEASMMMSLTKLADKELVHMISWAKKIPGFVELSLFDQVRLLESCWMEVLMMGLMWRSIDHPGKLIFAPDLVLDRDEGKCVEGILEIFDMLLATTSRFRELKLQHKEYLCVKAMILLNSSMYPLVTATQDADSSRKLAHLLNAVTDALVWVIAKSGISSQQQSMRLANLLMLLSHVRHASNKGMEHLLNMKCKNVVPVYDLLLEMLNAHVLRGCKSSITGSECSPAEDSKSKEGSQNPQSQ

`CCCCCCCCCCCCCOS(=O)(=O)O`: the Potency entry in [1], in [2], in test [4], in test [5], in [6] and in test [7] was “inactive” throughout. The Potency result in test [8], in test [9] and in test [10] was “inactive” throughout. For the same compound, in test [3], the Potency is 54.5 µM (active).
As to `CCOC(=O)c1ccc(NC(=O)CN2CCCCC2)cc1`, the Potency entry in [1], in test [2], in test [4], in test [11], in [12] and in test [5] was “inactive” throughout. The Potency result in test [7], in [13], in test [14] and in test [10] was “inactive” in each case.
Turning to `CC(C)N=C=NC(C)C`, the Potency entry in test [1], in [11], in test [12], in test [7], in test [8] and in test [9] was “inactive” throughout. The Potency entry in test [15], in test [14] and in [10] was “inactive” in each case. Moreover, in test [16], the compound was classed as inactive.
For `CCC(Cl)CC(Cl)C(Cl)C(Cl)C(Cl)C(C)Cl` (centres undefined), the activity change, negative = inhibition is 58.5% [at 19 µM] in test [17], -0.191% [at 19 µM] in test [6] and -4% [at 18.9 µM] in test [9]. Besides, the activity change, negative = cytotoxicity in test [2] is 2.03% [at 19 µM]; in test [3], -10.7% [at 19 µM]; in test [11], -4.67% [at 19 µM]; in test [7], 5.27% [at 19 µM]; in test [13], -5.89% [at 18.9 µM]; in test [15] it was 9.92% [at 19 µM]. In test [14], the activity change, negative = cytotoxicity is 0% [at 15.8 µM]. In addition, the figures for the activation in test [4], in [12] and in test [8] were 4.69% [at 19 µM], 11.4% [at 19 µM] and -2.07% [at 19 µM], respectively. For the same compound, the cAMP activity change in [5] is 4.41% [at 18.9 µM, hits give high values]. Further, the activity, negative = inhibition in test [16] is 0.125% [at 10.5 µM].
With `CCO[Si](C)(CCCOCC1CO1)OCC` (centres undefined), the Potency result in test [1], in test [18], in test [11], in test [12], in test [5] and in test [6] was “inactive” in each case. Further, the Potency entry in test [7], in test [8], in test [9], in test [13], in [15] and in test [14] was “inactive” throughout. Moreover, the Potency result in [10] was “inactive”. Moreover, the result in [19] was inactive.
Take `COc1cc(C(C)=O)ccc1OCCCN1CCC(c2noc3cc(F)ccc23)CC1`: the Potency result in [1], in [2], in test [11], in test [5], in test [7] and in test [8] was “inactive” throughout. Besides, the Potency result in test [9], in [13], in test [15], in test [14] and in test [10] was “inactive” throughout. Further, the compound was classed as inactive in [19] and in test [16].
As to `Cc1ccc2c(c1[N+](=O)[O-])C(=O)c1ccccc1C2=O`, the Potency entry in [1], in [2], in test [3], in [5], in [6] and in test [9] was “inactive” throughout. Moreover, the Potency result in test [13], in test [15], in test [14] and in test [10] was “inactive” in each case. Further, the Potency in test [12] is 3.37 µM (active).
As for `CC(CCc1ccc(O)cc1)NCCc1ccc(O)c(O)c1` (centres undefined), the Potency entry in [1], in test [2], in test [3], in test [11], in [12] and in test [5] was “inactive” each time. In addition, the Potency entry in test [6], in test [8], in [9], in test [13], in test [15] and in [10] was “inactive” in each case. Moreover, the result in test [19] and in test [16] was inactive.
On to `Oc1ccc2c(c1)Cc1ccccc1-2`, for which the Potency result in test [1], in test [2], in test [11], in test [5], in test [6] and in test [7] was “inactive” each time. In addition, the Potency entry in test [8], in [13] and in test [10] was “inactive” each time. For the same compound, the compound was classed as inactive in [19] and in test [16].
Regarding `C[C@@H]1[C@H](O)[C@@H](C)/C=C/C=C\C=C\C=C\C=C\C=C\C=C\[C@H](O[C@@H]2O[C@H](C)[C@@H](O)[C@H](N)[C@@H]2O)C[C@@H]2O[C@](O)(C[C@@H](O)C[C@@H](O)[C@H](O)CC[C@@H](O)C[C@@H](O)CC(=O)O[C@H]1C)C[C@H](O)[C@H]2C(=O)O` (stereo in doubt), the Potency result in test [1], in [12], in test [5] and in test [8] was “inactive” in each case. For the same compound, the Potency in test [3] is 61.1 µM (active). Further, in test [19], the compound was classed as inactive.
